Structures are written as SMILES. Results filed as inconclusive are left out. Activity calls are given as the source filed them. Unless noted, the call rests on the fitted dose curve; in most records, active means well fitted inhibition curve with a large enough effect; inconclusive means small, poorly fitted or top-dose-only effect; inactive means no such curve, though single readings can be large or run the other way.
Potency means the concentration at half of the fitted maximal effect.

Chain of Cytochrome P450 2C19 (Homo sapiens) (P33261 whole entry, looked up): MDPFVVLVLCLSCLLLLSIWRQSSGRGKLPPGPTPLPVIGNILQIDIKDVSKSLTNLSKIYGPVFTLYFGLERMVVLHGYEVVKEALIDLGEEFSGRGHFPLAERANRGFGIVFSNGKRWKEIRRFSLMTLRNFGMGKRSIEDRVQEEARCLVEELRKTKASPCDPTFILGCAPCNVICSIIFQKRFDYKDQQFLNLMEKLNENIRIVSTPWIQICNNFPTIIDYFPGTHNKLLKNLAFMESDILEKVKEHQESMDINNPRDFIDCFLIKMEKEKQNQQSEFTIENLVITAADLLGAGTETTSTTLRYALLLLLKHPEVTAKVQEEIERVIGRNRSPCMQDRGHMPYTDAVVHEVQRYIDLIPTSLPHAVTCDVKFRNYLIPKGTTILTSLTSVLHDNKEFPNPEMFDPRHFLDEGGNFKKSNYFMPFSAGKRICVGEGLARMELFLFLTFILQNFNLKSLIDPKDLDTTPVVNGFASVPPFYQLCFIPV
Chain of Cytochrome P450 2D6 (Homo sapiens) (P10635 whole entry, looked up): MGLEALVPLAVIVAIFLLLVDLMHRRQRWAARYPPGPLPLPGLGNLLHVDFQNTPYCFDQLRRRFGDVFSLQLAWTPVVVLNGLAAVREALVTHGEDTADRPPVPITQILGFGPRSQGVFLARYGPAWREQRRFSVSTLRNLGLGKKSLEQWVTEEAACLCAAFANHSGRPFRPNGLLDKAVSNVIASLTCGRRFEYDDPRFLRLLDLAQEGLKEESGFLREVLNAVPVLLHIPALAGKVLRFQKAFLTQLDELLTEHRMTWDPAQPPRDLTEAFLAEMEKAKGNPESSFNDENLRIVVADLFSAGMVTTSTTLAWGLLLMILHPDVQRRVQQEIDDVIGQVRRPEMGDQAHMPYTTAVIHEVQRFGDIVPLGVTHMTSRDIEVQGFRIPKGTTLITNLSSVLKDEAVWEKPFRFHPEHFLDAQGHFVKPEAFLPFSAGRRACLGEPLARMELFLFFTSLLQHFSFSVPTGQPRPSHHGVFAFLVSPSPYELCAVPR

The first assay has as its target Cytochrome P450 2D6 (Homo sapiens) (UniProt P10635). In words: qHTS Assay for Inhibitors and Substrates of Cytochrome P450 2D6 (AID 891). Further: nearly all actives have a fitted effect of over 60% in size. To be noted: recombinant CYP2D6, luciferin-ME EGE luminescence; series mostly up to 57.1 µM. The procedure, abridged: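 Human CYP2D6 (5 nM) with 30 uM Luciferin-ME EGE (at Km) in 100 mM KPO4, compound preincubated 10 min, then NADPH regeneration system for 60 min at room temperature. Luciferin read by luminescence; normalized to 1.43 uM quinidine.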
For the compound `Cc1nc2cnc(N3CCN(C)CC3)nc2n(CCc2ccccc2)c1=O`, the Potency is 2.51 µM (active).

For the compound `c1ccc(CNc2nc(-c3cccnc3)nc3ccccc23)cc1`, the Potency was 15.8 µM (active).

With `COc1cccc(-c2nc(NC3CC3)c3ccccc3n2)c1`, the Potency was 7.94 µM (active).

For `COc1ccc2[nH]cc(CCNc3ncnc4ccc(-c5ccoc5)cc34)c2c1`, the Potency was 5.01 µM (active).

Regarding `CN(C)c1ncc2nc(CCc3ccccc3)c(=O)n(CCC#N)c2n1`, the Potency is 2.51 µM (active).

Regarding `CN(Cc1ccco1)c1nc(-c2ccccc2C(F)(F)F)nc2ccccc12`, the Potency was 7.94 µM (active).

For `N#Cc1cccc(-c2nc(NCCN3CCOCC3)c3ccccc3n2)c1`, the Potency was 7.94 µM (active).

Another assay concerns the target Cytochrome P450 2C19 (Homo sapiens) (UniProt P33261). In words: qHTS Assay for Inhibitors and Substrates of Cytochrome P450 2C19 (AID 899). Further: nearly all actives have a fitted effect of over 60% in size. Particulars: recombinant CYP2C19, luciferin-H EGE luminescence; series mostly up to 57.1 µM. The procedure, abridged:
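5 nM human CYP2C19 with 10uM Luciferin-H EGE (at KM) in 50mM KPO4, compound preincubated 10 min at 37C, then NADPH regeneration for 60 min at 37C. Luciferin read by luminescence after detection reagent; normalized to 57uM ketoconazole as full inhibition.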
Regarding `Cc1nc2cnc(N3CCN(C)CC3)nc2n(CCc2ccccc2)c1=O`, the Potency was 5.01 µM (active).

Turning to `c1ccc(CNc2nc(-c3cccnc3)nc3ccccc23)cc1`, the Potency was 15.8 µM (active).

With `COc1cccc(Cn2c(=O)cnc3cnc(Nc4cccc(OC)c4)nc32)c1`, the Potency was 3.98 µM (active).

As for `COc1ccc2[nH]cc(CCNc3ncnc4ccc(-c5ccoc5)cc34)c2c1`, the Potency is 7.94 µM (active).

As to `COc1ccc(CNc2ncncc2-c2ccccc2OC)c(OC)c1`, the Potency was 2 µM (active).

On to `CCNc1ncc2nc(CCc3ccccc3)c(=O)n(Cc3cccc(OC)c3)c2n1`, for which the Potency is 6.31 µM (active).

Regarding `CN(Cc1ccco1)c1nc(-c2ccccc2C(F)(F)F)nc2ccccc12`, the Potency was 7.94 µM (active).

In the case of `Clc1ccccc1-c1nc(-n2ccnc2)c2ccccc2n1`, the Potency is 7.94 µM (active).

As to `COc1ccc(-n2c(=O)c(CCc3ccccc3)nc3cnc(OC)nc32)cc1`, the Potency is 6.31 µM (active).

System in another assay: not listed separately
Nature of the assay: qHTS Assay for Identification of Small Molecule Agonists for Hypoxia Response Element Signaling Pathway (AID 914; active means well fitted activation curve with a large enough effect in the signal ratio, with a control signal flat, not every such curve was filed as active; the % refers to the signal ratio; on activation: % of control where 0% means no effect). Particulars: ME-180 (cervical carcinoma) HRE-bla reporter, beta-lactamase ratio, CoCl2, 17 h; activation: stronger effect = higher value. The procedure, abridged: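 A beta-lactamase reporter under hypoxia response element control in ME-180 cells served as the system. Compound titrations plus EC50 CoCl2 ran 17 h at 37 degrees Celsius; AC50 values were fitted from %Activity.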
Turning to `COc1ccccc1-c1nccc(N2CCN(C)CC2)n1`, the activation is 26.2% (inactive).

Turning to `COc1cccc(-c2cncnc2NCCN2CCOCC2)c1`, the Potency was 2.51 µM (active).

Regarding `COc1cccc(-c2ccc3ncnc(NCc4cnc(C)cn4)c3c2)c1`, the activation is -8.99% (inactive).

Take `COCCn1c(=O)c(-c2cccs2)nc2cnc(Oc3ccccc3)nc21`: the Potency is 3.16 µM (active).

On to `CN(C)c1ncc2nc(CCc3ccccc3)c(=O)n(CCc3ccccc3)c2n1`, for which the activation was 21.3% (inactive).

Regarding `COCCn1c(=O)c(-c2cc(F)cc(F)c2)nc2cnc(N3CCN(C)CC3)nc21`, the Potency was 3.16 µM (active).

For `O=c1c(CCc2ccccc2)nc2cnc(N3CCOCC3)nc2n1-c1ccccc1`, the activation is -5.71% (inactive).

As for `COc1ccc(-n2c(=O)c(CCc3ccccc3)nc3cnc(OC)nc32)cc1`, the activation was -18.9% (inactive).

On to `N#Cc1cccc(-c2nc(NCCN3CCOCC3)c3ccccc3n2)c1`, for which the activation was -16.9% (inactive).
